Among the data in the supplement of paper PMC10849652 are log2 fold change values, retold here.

Targets with a hit are over-represented here; the source holds about 7,900 in all. About 0.6% of all pairs of compound and target were hits. Values without a mark were called inactive.

Holding throughout (assay): log2 fold change, soluble protein after heating vs DMSO (PISA); higher = thermal stabilisation; K562 cells, 10 uM, 30 min; active = over 0.2 and 3.5 SD of the protein, either way, in both replicates (recomputed)
Compound in experiment [1]: C1=CC=C(C=C1)[C@H](COC2=CC3=C(C=C2)NC(=O)N3)NC(=O)C4=CC=CN(C4=O)CC5=CC(=C(C=C5)F)F
The essentials: (§1)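 Quantification of soluble protein used TMTpro 16plex LC-MS/MS, with channel sums equalised. Samples were the supernatant after 21,000xg for 90 min of pooled aliquots from K562 cells (2×10^6 cells/mL) treated with 10 μM compound for 30 min, heated for 3 min over 48°C-58°C, and extracted in PBS with 0.5% NP-40 at 4°C. Values, from duplicates, describe thermal stability against control samples on a log2 fold-change scale.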

Compound in experiment [2]: CC1=C(SC2=C1C(=N[C@H](C3=NN=C(N32)C)CC(=O)N)C4=CC=C(C=C4)Cl)C
The essentials:
as §1

Compound in experiment [3]: CC1=C2C(=CC=C1)N=C(N(C2=O)C3=CC=CC=C3C)CN4C=NC5=C(N=CN=C54)N
The essentials:
as §1

Compound in experiment [4]: Cc1sc2c(c1C)C(c1ccc(Cl)cc1)=N[C@@H](CC(=O)OC(C)(C)C)c1nnc(C)n1-2
A digest of the protocol: as §1

Compound in experiment [5]: c1ccc([C@@H]2C[C@H]2NC2CCNCC2)cc1
The essentials: as §1

UniProt P13861, sequence (P13861 whole entry, looked up): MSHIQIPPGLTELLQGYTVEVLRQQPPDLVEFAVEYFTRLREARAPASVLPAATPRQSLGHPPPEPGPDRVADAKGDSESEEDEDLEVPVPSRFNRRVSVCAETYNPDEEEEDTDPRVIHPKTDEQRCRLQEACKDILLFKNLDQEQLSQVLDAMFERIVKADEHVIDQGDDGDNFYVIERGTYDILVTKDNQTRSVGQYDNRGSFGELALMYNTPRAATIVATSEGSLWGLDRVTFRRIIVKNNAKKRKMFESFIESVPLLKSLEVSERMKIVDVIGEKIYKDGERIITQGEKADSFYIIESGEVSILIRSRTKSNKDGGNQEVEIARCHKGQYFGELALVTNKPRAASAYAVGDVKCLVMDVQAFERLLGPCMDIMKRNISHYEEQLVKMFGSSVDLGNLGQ
UniProt Q8NCC3, sequence (Q8NCC3 whole entry, looked up): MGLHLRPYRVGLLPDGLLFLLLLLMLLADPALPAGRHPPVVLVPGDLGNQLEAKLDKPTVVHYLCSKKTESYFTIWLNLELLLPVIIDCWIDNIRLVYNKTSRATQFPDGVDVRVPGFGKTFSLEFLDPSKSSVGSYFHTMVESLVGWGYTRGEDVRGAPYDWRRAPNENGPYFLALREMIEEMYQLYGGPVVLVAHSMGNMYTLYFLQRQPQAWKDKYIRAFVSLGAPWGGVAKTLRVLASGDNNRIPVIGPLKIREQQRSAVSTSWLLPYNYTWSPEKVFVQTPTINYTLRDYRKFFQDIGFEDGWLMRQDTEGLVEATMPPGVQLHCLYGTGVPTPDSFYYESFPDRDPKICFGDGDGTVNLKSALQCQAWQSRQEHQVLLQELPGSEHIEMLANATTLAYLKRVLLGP
UniProt P53609, sequence (P53609 whole entry, looked up): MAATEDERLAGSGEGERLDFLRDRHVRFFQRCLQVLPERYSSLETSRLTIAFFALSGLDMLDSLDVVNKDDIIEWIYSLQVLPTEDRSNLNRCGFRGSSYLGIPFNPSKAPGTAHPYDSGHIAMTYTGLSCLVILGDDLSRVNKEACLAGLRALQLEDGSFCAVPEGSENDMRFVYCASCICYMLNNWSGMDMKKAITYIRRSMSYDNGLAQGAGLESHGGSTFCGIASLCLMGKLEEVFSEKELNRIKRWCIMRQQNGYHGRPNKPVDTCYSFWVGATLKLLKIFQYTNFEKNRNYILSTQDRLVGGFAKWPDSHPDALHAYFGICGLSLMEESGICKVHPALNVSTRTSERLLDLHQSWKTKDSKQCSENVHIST
UniProt O14974, sequence (O14974 whole entry, looked up): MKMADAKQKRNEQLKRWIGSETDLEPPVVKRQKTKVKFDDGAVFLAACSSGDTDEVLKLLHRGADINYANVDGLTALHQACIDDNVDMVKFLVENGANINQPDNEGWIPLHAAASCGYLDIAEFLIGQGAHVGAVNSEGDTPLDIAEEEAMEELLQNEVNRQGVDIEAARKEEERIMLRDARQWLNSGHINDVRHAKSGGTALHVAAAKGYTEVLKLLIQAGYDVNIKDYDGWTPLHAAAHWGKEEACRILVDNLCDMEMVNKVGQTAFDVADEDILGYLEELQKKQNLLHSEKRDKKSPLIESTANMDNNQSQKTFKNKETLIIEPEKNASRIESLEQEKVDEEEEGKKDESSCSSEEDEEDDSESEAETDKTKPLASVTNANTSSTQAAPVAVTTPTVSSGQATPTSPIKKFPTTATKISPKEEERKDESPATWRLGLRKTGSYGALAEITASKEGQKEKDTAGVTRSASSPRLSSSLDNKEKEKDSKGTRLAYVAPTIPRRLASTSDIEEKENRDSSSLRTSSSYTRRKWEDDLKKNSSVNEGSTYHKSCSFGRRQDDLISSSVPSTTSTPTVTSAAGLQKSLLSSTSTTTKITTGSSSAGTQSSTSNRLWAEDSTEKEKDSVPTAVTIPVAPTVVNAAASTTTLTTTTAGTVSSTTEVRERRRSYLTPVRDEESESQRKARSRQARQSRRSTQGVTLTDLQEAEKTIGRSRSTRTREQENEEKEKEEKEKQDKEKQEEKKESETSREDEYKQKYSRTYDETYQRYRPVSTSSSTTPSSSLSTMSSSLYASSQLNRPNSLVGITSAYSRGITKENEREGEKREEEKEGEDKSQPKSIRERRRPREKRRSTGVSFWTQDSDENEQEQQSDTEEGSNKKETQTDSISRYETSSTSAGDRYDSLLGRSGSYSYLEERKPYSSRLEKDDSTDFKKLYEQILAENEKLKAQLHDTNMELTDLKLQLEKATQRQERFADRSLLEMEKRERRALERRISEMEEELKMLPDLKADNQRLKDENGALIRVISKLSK
UniProt Q14181, sequence (Q14181 whole entry, looked up): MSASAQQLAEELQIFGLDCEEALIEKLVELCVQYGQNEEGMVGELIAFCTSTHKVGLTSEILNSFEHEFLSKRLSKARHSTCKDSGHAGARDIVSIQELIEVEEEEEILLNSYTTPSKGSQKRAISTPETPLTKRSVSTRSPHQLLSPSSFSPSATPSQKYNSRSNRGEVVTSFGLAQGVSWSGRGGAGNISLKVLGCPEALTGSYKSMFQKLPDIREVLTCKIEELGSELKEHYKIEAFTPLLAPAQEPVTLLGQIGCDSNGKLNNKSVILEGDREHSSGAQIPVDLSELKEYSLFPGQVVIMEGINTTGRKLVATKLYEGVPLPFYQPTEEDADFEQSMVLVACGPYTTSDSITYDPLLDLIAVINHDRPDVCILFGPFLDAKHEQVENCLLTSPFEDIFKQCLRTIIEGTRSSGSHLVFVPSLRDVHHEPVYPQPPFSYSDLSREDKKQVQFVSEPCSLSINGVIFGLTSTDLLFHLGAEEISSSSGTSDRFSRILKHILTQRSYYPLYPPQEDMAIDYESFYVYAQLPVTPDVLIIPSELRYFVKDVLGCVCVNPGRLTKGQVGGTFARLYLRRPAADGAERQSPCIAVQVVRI
UniProt Q14442, sequence (Q14442 whole entry, looked up): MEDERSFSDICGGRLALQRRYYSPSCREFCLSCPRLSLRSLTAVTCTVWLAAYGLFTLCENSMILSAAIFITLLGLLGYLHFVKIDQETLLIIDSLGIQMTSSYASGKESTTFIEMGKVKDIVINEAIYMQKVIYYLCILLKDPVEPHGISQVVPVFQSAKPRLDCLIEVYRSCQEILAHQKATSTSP
UniProt Q8IV08, sequence (Q8IV08 whole entry, looked up): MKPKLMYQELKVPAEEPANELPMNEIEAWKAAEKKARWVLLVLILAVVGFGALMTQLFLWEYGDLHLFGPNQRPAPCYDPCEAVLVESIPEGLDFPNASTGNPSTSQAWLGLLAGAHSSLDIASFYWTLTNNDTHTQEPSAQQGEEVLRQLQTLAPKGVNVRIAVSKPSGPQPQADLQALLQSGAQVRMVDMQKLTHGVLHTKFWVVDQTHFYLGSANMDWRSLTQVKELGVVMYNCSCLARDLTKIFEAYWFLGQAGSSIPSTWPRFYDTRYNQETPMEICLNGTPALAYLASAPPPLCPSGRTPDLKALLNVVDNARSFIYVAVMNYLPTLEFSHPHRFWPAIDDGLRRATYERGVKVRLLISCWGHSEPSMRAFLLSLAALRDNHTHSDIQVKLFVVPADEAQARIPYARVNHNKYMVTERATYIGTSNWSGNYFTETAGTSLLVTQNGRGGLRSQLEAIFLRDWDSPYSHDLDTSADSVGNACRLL
UniProt Q8TAP8, sequence (Q8TAP8 whole entry, looked up): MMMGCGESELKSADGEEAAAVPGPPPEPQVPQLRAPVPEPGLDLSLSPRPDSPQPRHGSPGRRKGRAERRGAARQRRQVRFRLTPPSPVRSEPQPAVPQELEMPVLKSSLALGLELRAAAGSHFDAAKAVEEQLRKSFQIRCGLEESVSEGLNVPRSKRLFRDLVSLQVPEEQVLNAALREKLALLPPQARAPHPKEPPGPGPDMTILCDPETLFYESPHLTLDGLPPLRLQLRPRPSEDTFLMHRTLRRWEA

Turning to PGGT1B (UniProt P53609), the log2 fold change was 0.025 in experiment [1]; 0.066 in experiment [2]; 0.051 in experiment [3]; -0.018 in experiment [4]; -0.004 in experiment [5].
Consider PRKAR2A (UniProt P13861), for which the log2 fold change in experiment [1] is 0.044; in experiment [2] it was 0.046; in experiment [3], 0.054; in experiment [4], 0.018; in experiment [5], -0.003.
Turning to PRKACA (UniProt P17612), the log2 fold change in experiment [1] is -0.01; in experiment [2], 0.005; in experiment [3] it was -0.053; in experiment [4], -0.009; in experiment [5], 0.035.
Regarding PIGH (UniProt Q14442), the log2 fold change in experiment [1] was 0.044; in experiment [2] it was 0.064; in experiment [3], 0.144; in experiment [4], -0.046; in experiment [5], -0.024.
As for POLA2 (UniProt Q14181), the log2 fold change is -0.023 in experiment [1]; 0.048 in experiment [2]; 0.114 in experiment [3]; -0.006 in experiment [4]; 0.034 in experiment [5].
As to PPP1R12A (UniProt O14974), the log2 fold change in experiment [1] is 0.005; in experiment [2] it was 0.057; in experiment [3], 0.047; in experiment [4], 0.035; in experiment [5], -0.008.
As for PLD3 (UniProt Q8IV08), the log2 fold change is 0.022 in experiment [1]; 0.058 in experiment [2]; 0.033 in experiment [3]; 0.017 in experiment [4]; 0.009 in experiment [5].
For the target PLA2G15 (UniProt Q8NCC3), the log2 fold change in experiment [1] is 0.02; in experiment [2], -0.01; in experiment [3], -0.034; in experiment [4] it was -0.001; in experiment [5], 0.
PPP1R35 (UniProt Q8TAP8): the log2 fold change in experiment [1] was 0.01; in experiment [2], 0.006; in experiment [3], 0.067; in experiment [4], 0.03; in experiment [5], 0.362 (active).
